Reference: the supplement of paper PMC6555819

Columns and labels:
Test in all cases: PBM binding z-score (relative to random genomic background probes); higher = stronger binding; sequences stand for … in GC…GCGATTGACAGCGTAGAATGAAGG
[1] = test system: PPARg:RXRa DBDmut IVT, anti-RXR (DBD mutation: RXRa K156A/R161A, NR concentration 270 nM, RXRa partner concentration 90 nM)
Procedure, shortened: (§1)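 Random background probes are the reference for binding z-scores. These scores derive from regression-normalized fluorescence on custom Agilent 4×180K protein-binding microarrays incubated 1 h with ligand-free nuclear receptor dimers. Binding was detected with antibodies against each partner (one per run).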

[2] = test system: PPARg:RXRa IVT, anti-PPARg (NR concentration 270 nM, RXRa partner concentration 90 nM)
Procedure, shortened: as §1

[3] = test system: PPARg DBDmut:RXRa IVT, anti-PPARg (DBD mutation: PPARg1 K132A/R137A, NR concentration 270 nM, RXRa partner concentration 90 nM)
Procedure, shortened: as §1

[4] = test system: PPARg DBDmut IVT, anti-PPARg (DBD mutation: PPARg1 K132A/R137A, NR concentration 270 nM)
Procedure, shortened: as §1

[5] = test system: PPARg homodimer (NR concentration 180 nM)
Procedure, shortened: as §1

[6] = test system: PXR:RXRa (NR concentration 270 nM, RXRa partner concentration 90 nM)
Procedure, shortened: as §1

[7] = test system: PXR homodimer (NR concentration 270 nM)
Procedure, shortened: as §1

[8] = test system: RARa:RXR (NR concentration 270 nM, RXRa partner concentration 90 nM)
Procedure, shortened: as §1

[9] = test system: RARa homodimer (NR concentration 270 nM)
Procedure, shortened: as §1

[10] = test system: RARb:RXRa (NR concentration 270 nM, RXRa partner concentration 90 nM)
Procedure, shortened: as §1

Sequence | PBM binding z-score [1] | PBM binding z-score [2] | PBM binding z-score [3] | PBM binding z-score [4] | PBM binding z-score [5] | PBM binding z-score [6] | PBM binding z-score [7] | PBM binding z-score [8] | PBM binding z-score [9] | PBM binding z-score [10]
TCTACAGGGTCAAAGGCCAGAGTACGAATGTCGA | 2.69 | 4.11 | 0.545 | 0.757 | 1.6 | 4.1 | 0.202 | 5.76 | 0.385 | 4.29
TGTTGTAGATCAACAGGAGGTTAAGAAAGATCGA | -0.279 | 0.51 | 0.32 | 0.601 | 0.107 | 0.714 | -0.0905 | 0.912 | -0.122 | 0.386
ATCTCTAGGTAACAAGTGCAGTGAAAGAGAGGAC | 2.78 | 2.62 | 1.24 | 0.573 | 0.521 | 0.133 | 0.353 | 0.0235 | 0.451 | 0.586
ATACCAAGGTGATCGTGACGTCGTTGATACTAAC | 0.791 | 1.2 | 0.681 | 0.866 | 0.477 | 0.0619 | 0.0409 | 0.447 | 0.899 | 0.752
CGTCCAAGGTCAGCAGGCCAGTGAAAGCGACGTG | 2.35 | 2.56 | -0.196 | -0.403 | 1.55 | 2.26 | -0.0334 | 3.14 | 0.266 | 5.01
CCTTACGGGTCACTGACAGGTTATCGCATTTGGA | 3.47 | 3.69 | 0.381 | 0.623 | 2.57 | 3.78 | -0.364 | 4.93 | 0.262 | 4.06
GCGACTGTGGCAAAGCAGGTTACCATAAGGTTGG | 0.686 | 0.528 | -0.512 | -1.16 | -0.377 | -0.184 | -0.793 | -0.0448 | -0.9 | -0.0264
CCTACTGGGCCACGAAAGGTCATTGATTCAGTGA | 5.99 | 5.95 | 0.883 | -0.339 | 4.26 | 5.45 | 2.06 | 5.9 | 1.7 | 4
ATATGTAGGTTATCGGGTCCTTCAGTTTGCGCAT | 6.92 | 6.98 | 2.02 | 2.6 | 1.69 | 0.963 | 0.468 | 0.74 | 0.677 | 0.829
TCTTGTACATCAAGCAGGTTAAGAAAGCCTGAGT | 1.65 | 0.61 | 0.553 | 1.57 | 0.286 | 0.6 | 0.247 | 0.598 | -0.095 | 0.538
GGAACGAGGGCAAAGTTGATACCATCTGTCGACG | 3.89 | 3.91 | 0.382 | -0.0769 | 0.593 | 1.61 | 0.644 | 2.09 | 0.0395 | 2.42
CCTAGCAGGCCAATCTGGGACACTCAAGGCTTGA | 3.13 | 2.73 | -0.765 | -0.94 | -0.694 | -0.828 | -0.916 | -0.753 | -0.862 | 0.0896
TAGCCTAGGTCATGCGGGCCGGTATAGTGTCGGC | 1.61 | 2.8 | -0.135 | -0.829 | 1.05 | 1.04 | -0.496 | 2.14 | -0.545 | 3.61
GGAACGAGGGCAAAGTCGATAGCATCTGTCGACG | 3.57 | 3.11 | 0.306 | 0.0307 | -0.309 | 0.155 | -0.0717 | 0.0883 | -0.247 | 1.87
TATACAGGGTCAAAGGCCAGAGTCCGAATGTCGA | 2.36 | 4.8 | 1.49 | 0.522 | 2.08 | 4.27 | 0.713 | 5.31 | 0.835 | 4.31
TAGCCTAAGTCATTCAGGGGCCAGTATAGAAAGC | -0.155 | -0.0585 | 0.0399 | 0.2 | 0.00647 | 0.14 | -0.297 | 0.276 | -0.483 | 0.478
TCTTGTAGATCAAAGGTTAAGAGAGCCGAAGCCT | 1.9 | 3.87 | 0.236 | -0.197 | 0.759 | 1.87 | -0.162 | 3.06 | 0.341 | 1.9
TGACTGAGGTTATAAGATCAGGGAACGTTGCAAA | -0.568 | 0.535 | -0.045 | -0.27 | 0.479 | 0.649 | -0.0741 | 1.25 | -0.694 | 1.15
AGAATGAGGTTGCCAAAGATCAGGGAAACGCTTG | -0.0771 | -0.145 | -0.469 | -0.747 | -0.291 | 0.0324 | -0.465 | 0.398 | -0.509 | 0.286
ATCGGAAGGTCGTGAGGTGAGTATACAGAAAGGC | -0.372 | 1.37 | -0.0584 | 0.491 | 1.77 | 1.71 | 0.639 | 2.72 | 1.05 | 2.83
TCTTGTAGATCCAGCAGGTTAAGAAAGCCTGAGT | 1.04 | -0.258 | -0.0441 | -0.28 | -0.955 | 0.35 | 0.226 | 0.259 | -0.051 | 0.133
CCTCGGAGGACAGAAGGCCAGAGCTGTCCGCTTT | -0.668 | -1.07 | -2.21 | -1.68 | -0.167 | -0.524 | -1.34 | -0.34 | -0.862 | 0.374
CTACCAAGGTGAACAAGGCCGTTGATTACTATTC | 2.3 | 2.16 | 0.257 | -0.28 | 0.346 | 0.327 | 0.451 | 0.868 | -0.304 | 1.59
AGAATGAGGTTACCCAAGATCAGGGAAACGCTTG | 3.03 | 2.92 | 1.56 | 1.21 | 0.367 | 1.58 | -0.185 | 2.03 | -0.0633 | 1.82

Sequence | PBM binding z-score [1] | PBM binding z-score [2] | PBM binding z-score [3] | PBM binding z-score [4] | PBM binding z-score [5] | PBM binding z-score [6] | PBM binding z-score [7] | PBM binding z-score [8] | PBM binding z-score [9] | PBM binding z-score [10]
ATATGTAGGTTACATCCGGGTCACTCAGGCTATG | 7.65 | 7.47 | 3.76 | 3.51 | 2.34 | 3.29 | 1.26 | 3.74 | 0.95 | 2.41
TCATATAGGTAAACCGGTGAAAGTCCGTAAGTTA | 4.14 | 3.35 | 0.791 | 0.416 | 0.766 | 0.768 | 0.578 | 0.953 | 0.584 | 0.426
TCGCGTAGGTTAGTCGGGGCATTCAGCCAACATA | 0.798 | 0.382 | -0.631 | -0.248 | -0.58 | 0.226 | -0.158 | 0.335 | -0.333 | 0.559
ATATGTGGGTTAAGGGTCATTCAGGTTGGTTCGC | 7.01 | 7.51 | 2.4 | 2.39 | 3.88 | 5.53 | 3.93 | 6.07 | 3.29 | 3.59
TAGCCTAGGTCATGCAGGGGCCAGTATAGAAAGC | 1.42 | 2.59 | -0.359 | -0.442 | 1.36 | 2.18 | -0.721 | 3.39 | -0.25 | 3.85
ATATGTAGGTTTAGGGTCATTCAGGTTGGTTCGC | 2.89 | 3.81 | 1.35 | 1.25 | 2.95 | 5.07 | 4.08 | 4.48 | 2.17 | 2.79
AGAATGAGGTTATACGTAGATCGGGGAAGAAAGT | 4.33 | 2.22 | 0.772 | -0.0447 | 1 | 1.43 | 0.718 | 1.92 | 0.264 | 1.58
GCAGACAGGTGAAACGCGGGTAACTCAGGGTGGC | 1.2 | 0.724 | -0.459 | -1.01 | -0.647 | -0.0302 | -0.747 | 0.318 | -0.909 | 0.691
CAGACTAGGTCAAGGTCAAAGTCGGTTTGTGCCA | 7.69 | 7.9 | 3.1 | 0.467 | 3.79 | 5.16 | 1.76 | 5.07 | 1.4 | 5.05
GCTTACGGGTCAAAGGTTATATCATGAATAGAAT | 4.73 | 5.93 | 2.65 | 2.07 | 4.59 | 6.41 | 0.529 | 8.44 | 1.02 | 4.55
TCTTGTAGATCACGCAGGTTAAGAAAGCCTGAGT | 2.2 | 1.64 | 0.55 | 0.645 | 0.083 | 0.585 | 0.000906 | 0.685 | 0.00384 | 0.386
GCTAGTTGGTCAGTAATAGGTCACACACCGGTCG | 1.6 | 2.79 | -0.0555 | -0.765 | 1.88 | 2.1 | 0.429 | 2.93 | 0.809 | 2.57
CATACAGGGTCAGCTAGGCCAGACTAGGGACGGC | 1.3 | 2.37 | 0.631 | 0.373 | 0.901 | 2.01 | 0.149 | 2.36 | 0.259 | 3.94
CCATACGGGTCACTCCAGGTTATAGCATCGGAGT | 1.6 | 3.66 | -0.54 | 0.0685 | 1.66 | 4.94 | 0.464 | 3.54 | 0.63 | 3.54
AGAACGAGGGCACGCTGAGTTGTTAGCAGAGTAG | 4.03 | 3.92 | 0.505 | 0.0717 | -0.208 | 0.851 | -0.39 | 0.724 | -0.521 | 2.62
GCGACTGGGCCAAAGCAGGTTACCATAAGGTTGG | 2.12 | 1.67 | -1.03 | -0.738 | -0.482 | -0.203 | -0.655 | 0.347 | -0.649 | -0.0107
CCTAGCAGGCCAATCTGCGTCACTCAAGGCTTGA | 1.32 | -0.303 | -1.31 | -0.968 | -0.505 | -0.683 | -0.513 | -0.426 | -0.164 | 0.0378
CGTATTAGTTGACCATAAGGGCAACCGAAGCTCG | 0.0759 | 0.784 | 0.0678 | -0.147 | 1.44 | 0.388 | 0.0683 | 0.881 | 0.774 | 1.26
CCAGACAGGTGAGAGGTAACTCAGTCTGGTACGC | 1.59 | 1.87 | -0.562 | -0.501 | 0.989 | -0.00466 | -0.224 | 0.194 | 0.0236 | 0.78
CCATACGGGTCACTGACAGGTTATAGCATTTGGA | 2.31 | 3.21 | 0.442 | 0.0659 | 2.58 | 3.55 | 0.194 | 4.58 | 1.68 | 3.81
GTACCAAGGTTAATAGGTCGTTGATGAGTAGGCG | 1.85 | 3.6 | 0.0971 | -0.158 | 2.1 | 1.69 | 0.273 | 2.82 | 0.938 | 2.5
ATATGTAGGTTAGGTGGGGTCATTCAGACTAGGC | 6.72 | 5.87 | 2.01 | 3.16 | 2.99 | 6.47 | 4.9 | 6.09 | 1.79 | 2.98
AGTCAAAGTTTAGGACGAGGTAACGTAAAGCACG | -0.369 | 0.311 | 0.476 | 0.0826 | 0.281 | 0.168 | -0.0643 | 0.219 | 0.258 | 1.41
ACTAGTTAGTCAGCTGAGGTCACACACAATTCGG | 0.771 | 2.31 | 0.856 | 0.622 | 2.26 | 5.14 | 1.6 | 5.01 | 1.35 | 3.3
